Measured values published in the supplement of paper PMC6555819.

Experiments:
Assay in all cases: PBM binding z-score (relative to random genomic background probes); higher = stronger binding; sequences stand for … in GC…GCGATTGACAGCGTAGAATGAAGG
[1] = test system: FXR:RXRa (NR concentration 270 nM, RXRa partner concentration 90 nM)
Outline: (§1)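 Custom Agilent 4×180K protein-binding microarrays carried double-stranded probes. Their 34-nt variable regions held direct-repeat seeds, single-nucleotide variants, half-site ablations and random human genomic background sequences. Arrays were incubated 1 h with ligand-free nuclear receptor dimers in PBS pH 7.4, 2% milk, 0.02% Triton X-100, 1 mM DTT, 0.2 mg/mL BSA and 0.4 mg/ml salmon testes DNA. Antibodies against each partner (one per run) detected binding, and scanned fluorescence was regression-normalized. Binding z-scores use random background probes as reference.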

[2] = test system: LXRa:RXRa (NR concentration 270 nM, RXRa partner concentration 90 nM)
Outline: as §1

[3] = test system: LXRa homodimer (NR concentration 270 nM)
Outline: as §1

[4] = test system: LXRb:RXRa (NR concentration 270 nM, RXRa partner concentration 90 nM)
Outline: as §1

[5] = test system: PPARa:RXRa (NR concentration 270 nM, RXRa partner concentration 90 nM)
Outline: as §1

[6] = test system: PPARg:RXRa (NR concentration 180 nM, RXRa partner concentration 90 nM)
Outline: as §1

[7] = test system: PPARg:RXRa 270nM:90nM, anti-RXR (NR concentration 270 nM, RXRa partner concentration 90 nM)
Outline: as §1

[8] = test system: PPARg:RXRa 30nM:10nM, anti-RXR (NR concentration 30 nM, RXRa partner concentration 10 nM)
Outline: as §1

[9] = test system: PPARg:RXRa 90nM:30nM, anti-RXR (NR concentration 90 nM, RXRa partner concentration 30 nM)
Outline: as §1

[10] = test system: PPARg:RXRa DBDmut IVT, anti-RXR (DBD mutation: RXRa K156A/R161A, NR concentration 270 nM, RXRa partner concentration 90 nM)
Outline: as §1

[11] = test system: PPARg:RXRa IVT, anti-PPARg (NR concentration 270 nM, RXRa partner concentration 90 nM)
Outline: as §1

[12] = test system: PPARg homodimer (NR concentration 180 nM)
Outline: as §1

[13] = test system: PXR:RXRa (NR concentration 270 nM, RXRa partner concentration 90 nM)
Outline: as §1

[14] = test system: PXR homodimer (NR concentration 270 nM)
Outline: as §1

[15] = test system: RARa:RXR (NR concentration 270 nM, RXRa partner concentration 90 nM)
Outline: as §1

[16] = test system: RARa homodimer (NR concentration 270 nM)
Outline: as §1

[17] = test system: LXRb homodimer (NR concentration 270 nM)
Outline: as §1

[18] = test system: PPARg DBDmut:RXRa IVT, anti-PPARg (DBD mutation: PPARg1 K132A/R137A, NR concentration 270 nM, RXRa partner concentration 90 nM)
Outline: as §1

[19] = test system: PPARg DBDmut IVT, anti-PPARg (DBD mutation: PPARg1 K132A/R137A, NR concentration 270 nM)
Outline: as §1

[20] = test system: RARb:RXRa (NR concentration 270 nM, RXRa partner concentration 90 nM)
Outline: as §1

Sequence	PBM binding z-score [1]	PBM binding z-score [2]	PBM binding z-score [3]	PBM binding z-score [4]	PBM binding z-score [5]	PBM binding z-score [6]	PBM binding z-score [7]	PBM binding z-score [8]	PBM binding z-score [9]	PBM binding z-score [10]	PBM binding z-score [11]	PBM binding z-score [12]	PBM binding z-score [13]	PBM binding z-score [14]	PBM binding z-score [15]	PBM binding z-score [16]	PBM binding z-score [17]	PBM binding z-score [18]	PBM binding z-score [19]	PBM binding z-score [20]
CCGAGTAGGTTACGGGGGGGCATTCAGTGCGAAT	4.53	6.83	3.13	7.21	3.74	4.54	4.46	2.55	3.84	5.07	5.61	4.19	5.79	7.32	4.18	2.21				
ATATGTAGGTGAAGGGTCATTCAGGTTGGTTCGC	4.21	4.29	1.74	3.78			11.2	11.3	12.7	8.51	8.85	6.22	5.27	2.24	5.79	1.46	1.03	6.44	4.69	3.3
CCGACTGGGGCAAAGGTCACCATACTCAGTACGA	4.94	4.64	1.94	4.54			10	12.4	11.1	5.43	6.94	4.04	5.34	0.429		1.73	-0.206	0.0184	-0.117	4.73
CAAACTAGGTCACAGGGGTCAAAGTCCGTGCGTA	7.54	6.48	5.12	6.61			8.74	7.69	9.17	8.38	9.12	3.99	6.9	8.47	8.18	1.96	1.67	4.98	3.18	5.46
CTATGTAGGTTAAGGGGGTCATACAGTTTGAAAG	5.2	5.02	1.99	6.22	6.21	8.81	8.13	6.16	8.11	7.64	7.1	3.8	5.63	8.43	5.95	2.55				3.77
CGAACTAGGTCAAAGGGCAGTGAAAGGCGACGTA	5.16	3.62	-0.00961	2.68			10.2	10.2	11.2	8.19	8.52	2.2	2.96	-0.191	4.78	-0.269	-0.302		0.155	4.31
CCTGCTAGTTCAATGGTCAGCTAAAGCAGCTCGC	-0.115	0.171	-0.297	0.044		-0.523	0.0511	-0.764	-0.0476	0.00571	-0.344	0.058	0.465	-0.0496	0.242	-0.645	-0.17	-0.548	-1.19	1.49
TCTTGTAGGTCAAAGGTTAAGAAAGCCGAAGCCT	7.08	6.11	2.09	5.26			10.7	11.9	12.2	7.87	8.59	3.23	5.44	0.389		0.512	1.73	1.61	1.68	5.12
CTATGTAGGTTAAGGGGGTCATTCAATTTGAAAG	5.04	4.74	2.45	6.26	6.18	8.92	7.74	5.91	8.06	7.02	7.79	5.83	5.67	3.88	5.82	1.49				3.55
CCGTGTAGGTTACGAGGGGGCATTCAGTGCGAAT	2.88	7.45	2.37	6.73	3.56	2.16	3.34	1.52	2.52	3.52	4.85	2.84	5.31	7.2	3.23	1.33				2.47
TCGAGTAGGATACGGGGGCATTCAGGGATGAAGA	1.26	1.43	0.346	3.58	2.35	1.24	2.72	2.22	2.53	1.6	3.19	0.663	2.12	0.916	2.17	0.237				1.25
CCCGCTAGGTCATGGTCAGCTAATCTACAGTATG	3.68	2.72	0.611	2		2.43	2.82	0.967	1.94	3.87	3.52	1.77	1.49	-0.038	2.33	0.196	-0.348	-0.299	-0.741	3.83
CCGAGTAGTTTACGAGGGGGCATTCAGTGCGAAT	1.62	4.8	0.906	4.15	2.17	-0.276	1.08	0.469	1.59	1.32	0.828	0.86	3.29	4.22	2.06	0.00505				1.4
CCGAGTAGGTTTCGAGGGGGCATTCAGTGCGAAT	1.41	2.96	1.18	4.53	2.37	-0.183	1.67	0.107	1.44	2.27	2.41	1.58	3.09	5.29	1.88	0.558				1.28
CGAACTAGTTCAAGGACAGTGAATCTCCGCACGC	0.282	0.229	-0.253	-0.107			0.0328	-0.735	-0.0258	0.894	-0.296	0.151	0.352	0.308	0.402	-0.835	-0.693	-0.635	-0.503	1.53
CCGACTGGGTCAAAGGTTACCATACTCAGTACGA	4.79	4.3	0.367	4.02		12	10.2	9.87	11.1	6.05	7.26	1.89	5.14	-0.223		0.785	-0.508	1.18	0.000446	4.1

Sequence	PBM binding z-score [1]	PBM binding z-score [2]	PBM binding z-score [3]	PBM binding z-score [4]	PBM binding z-score [5]	PBM binding z-score [6]	PBM binding z-score [7]	PBM binding z-score [8]	PBM binding z-score [9]	PBM binding z-score [10]	PBM binding z-score [11]	PBM binding z-score [12]	PBM binding z-score [13]	PBM binding z-score [14]	PBM binding z-score [15]	PBM binding z-score [16]	PBM binding z-score [17]	PBM binding z-score [18]	PBM binding z-score [19]	PBM binding z-score [20]
TCGAGTAGGTTACGGTGGCATTCAGGGATGAAGA	0.0909	0.257	-0.578	0.0794	1.81	1.73	2.29	1.44	1.9	3.28	3.56	0.177	-0.0566	-0.975	0.611	-0.958				0.864
TGAATGAGGTTAAAGGTCAGGGAACGTGGCGTCG	7.23	6	2.34	5.35			9.95	12.2	12.1	3.7	6.46	5.36		1.01		3.29	1.05	1.94	1.25	5.08
CTATGTAGGTAAAGGGGGTCATTCAGTTTGAAAG	4.07	4.67	2.77	5.98	5.92	7.28	7.12	4.91	6.93	6.89	7.06	3.59	5.82	10.7	6.13	1.83				
TCATATAGGTCAAAGGTGAAAGTCGGTGTGGTAA	7.15	6.06	2.14	5.58			9.8	10.4	11.4	8.06	7.84	3.28	5.31	1.13		1.6	1.91	1.77	2.53	4.89
GCTTACGGGTCAAAGGTTATAACATGAATAGAAT	7.52	5.95	0.829	5.89		11.2	9.66	8.65	10.4	4.69	5.8	3.61	6.24	0.489	8.14	0.937	1.05	1.74	2.86	4.53
CCGAGCAGGTTACGAGGGGGCATTCAGTGCGAAT	2.35	7.31	1.46	6.07	3.01	0.89	1.95	0.464	1.36	1.69	2.54	1.34	5.19	4.97	3.16	0.223				2.22
CCGAGTAGGTTACGAGGGGGCTTTCAGTGCGAAT	1.47	3.54	0.44	4.05	2.66	1.29	2.7	0.558	1.82	4.79	4.3	0.789	2.01	0.241	1.55	-0.415				1.41
TCATATAGGTAAAAGGTCAAAGTCGGTGTGGTAA	6.77	6.41	4.99	5.78			10.5	10.9	12.4	5.65	6.93	5.82	5.94	2.41		4.73	2.43	2.69	3	4.88
CCGAGTAGGTTACGAGTGGGCATTCAGTGCGAAT	0.0253	3.62	-0.367	0.771	1.09	0.765	1.33	-0.376	0.662	4.82	3.49	0.313	0.0829	-0.15	0.124	-0.322				0.921
CTCGAAAGGTGGTGCTCAGGTGAGTATACCAAAC	-0.352	-0.533	-0.489	-0.329		-0.375	-0.0981	-0.462	-0.126	-0.605	0.359	0.0565	-0.599	-0.22	0.343	-0.47	-0.573	-0.543	-0.314	0.237
GATACGGGGTCAGCTAGAGGCCAGAGTATGGAAA	7.6	5.46	-0.127	5.17		7.74	7.16	3.25	5.78	3.12	4.66	4.42	5.75	0.6	6.84	0.888	0.715	1.44	0.481	5.15
CCTACTGGGCCATTCAGAGGTCATTGTTCATATG	2.55	4.4	6.96	3.77		1.98	3.18	0.535	2.16	4.55	4.17	2.5	4.71	2.33	4.2	0.216	0.5	0.178	-0.495	2.97
AGTGAAAGTTCAGGACGAGGTAACGTAAAGCACG	3.78	3.69	1.17	1.94		3.61	4.03	1.48	2.89	-0.565	1.36	1.57		1.41	2.9	0.544	0.34	0.759	0.589	4.14
CGAACTAGGTCAAAGGTCAGTGAAAGGCGACGTA	7.45	6	2.09	5.55			11.3	12.7	14	8.37	9.1	5.51		0.306		2.87	0.335		4.58	
TTTAGTTGGTCAAAGGTCACACACTCGAAATGCG	6.28	5.76	3.99	5.54			10.6	11.3	11.6	4.19	7	5.45	6.21	1.61	7.55	3.28	1.9	2.09	2.08	5.17
CCGAGTAGGTTACGAGGGGGCATTCTGTGCGAAT	2.88	7.2	1.77	6.24	3.38	2.22	3.46	0.457	2.35	4.91	4.3	2.19	4.42	1.05	3.12	0.262				2.01
